# Reference: PubChem BioAssay AID1508601 (ICCB-Longwood Screening Facility, Harvard Medical School, 2020)
# Several values for one entry are separate records, joined by “and”; a condition that tells them apart may be missing. Equal entries are not always repeated. Out of some 5,700 compounds screened, about 85 (1%) were called active. Rule as the data show it: active = p53-positive nuclei above about 36% (passing the limit was not always enough); inactive = the rest. This excerpt belongs to a sample that is enriched for actives.
# Experiments:
# [1] = p53 stabilisation in HPV-positive human cells, imaging, p53-positive nuclei imaging, 24 h, 48 h (AID 1508601); settings: 24/48 h
# [2] = target: Cellular tumor antigen p53 (Homo sapiens) (UniProt P04637); experiment: as above; settings: 24/48 h, stronger effect = higher value
# [3] = measured here: cell number at 24 h, Library stock concentration: 46 uM
# [4] = measured here: cell number at 24 h, Library stock concentration: 278 uM
# [5] = measured here: cell number at 24 h, Library stock concentration: 1.67 mM
# [6] = measured here: cell number at 24 h, Library stock concentration: 3.33 mM
# [7] = measured here: cell number at 24 h, Library stock concentration: 10 mM
# [8] = measured here: cell number at 48 h, Library stock concentration: 46 uM
# [9] = measured here: cell number at 48 h, Library stock concentration: 278 uM
# [10] = measured here: cell number at 48 h, Library stock concentration: 1.67 mM
# [11] = measured here: cell number at 48 h, Library stock concentration: 3.33 mM
# [12] = measured here: cell number at 48 h, Library stock concentration: 10 mM
# [13] = Library stock concentration: 46 uM
# [14] = Library stock concentration: 278 uM
# [15] = Library stock concentration: 1.67 mM
# [16] = Library stock concentration: 3.33 mM
# [17] = Library stock concentration: 10 mM
# [18] = measured here: p53 positive nuclei at 24 h, Library stock concentration: 46 uM
# [19] = measured here: p53 positive nuclei at 24 h, Library stock concentration: 278 uM
# [20] = measured here: p53 positive nuclei at 24 h, Library stock concentration: 1.67 mM
# [21] = measured here: p53 positive nuclei at 24 h, Library stock concentration: 3.33 mM
# [22] = measured here: p53 positive nuclei at 24 h, Library stock concentration: 10 mM
# [23] = measured here: cell number at 24 h, concentration not given here
# [24] = measured here: cell number at 48 h, concentration not given here
# [25] = measured here: p53 positive nuclei at 24 h, concentration not given here
# Cellular tumor antigen p53 (Homo sapiens), sequence (P04637 whole entry, looked up): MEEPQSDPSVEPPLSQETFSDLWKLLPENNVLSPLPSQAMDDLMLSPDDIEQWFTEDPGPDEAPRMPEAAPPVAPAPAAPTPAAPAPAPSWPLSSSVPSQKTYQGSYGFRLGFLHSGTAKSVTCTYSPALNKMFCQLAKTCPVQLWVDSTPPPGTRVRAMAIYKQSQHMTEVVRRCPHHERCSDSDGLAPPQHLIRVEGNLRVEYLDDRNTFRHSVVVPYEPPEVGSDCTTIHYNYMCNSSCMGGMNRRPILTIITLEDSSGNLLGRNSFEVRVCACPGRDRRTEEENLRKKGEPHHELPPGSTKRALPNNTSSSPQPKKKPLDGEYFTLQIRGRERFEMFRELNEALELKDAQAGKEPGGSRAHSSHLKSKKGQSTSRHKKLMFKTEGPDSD
structure (smiles),measurement,setting,value
CN1CCc2c(c3ccccc3n2Cc2ccc(C(=O)NO)cc2)C1,"nuclei count, normalised",[1]; [3],117%
same,"nuclei count, normalised",[1]; [4],120%
same,"nuclei count, normalised",[1]; [5],115%
same,"nuclei count, normalised",[1]; [6],110% and 92.2%
same,"nuclei count, normalised",[1]; [7],114%
same,"nuclei count, normalised",[1]; [8],119%
same,"nuclei count, normalised",[1]; [9],116%
same,"nuclei count, normalised",[1]; [10],110%
same,"nuclei count, normalised",[1]; [11],102% and 95.4%
same,"nuclei count, normalised",[1]; [12],107%
same,"p53-positive nuclei, normalised",[2]; [13],-0.237% (inactive)
same,"p53-positive nuclei, normalised",[2]; [14],0.0738% (inactive)
same,"p53-positive nuclei, normalised",[2]; [15],0.201% (inactive)
same,"p53-positive nuclei, normalised",[2]; [16],-0.139% (inactive) and -0.349% (inactive)
same,"p53-positive nuclei, normalised",[2]; [17],-0.117% (inactive)
same,"p53-positive nuclei, normalised",[2]; [18],-0.158%
same,"p53-positive nuclei, normalised",[2]; [19],-0.207%
same,"p53-positive nuclei, normalised",[2]; [20],-0.0538%
same,"p53-positive nuclei, normalised",[2]; [21],-0.314% and -0.356%
same,"p53-positive nuclei, normalised",[2]; [22],-0.152%
CCCCC/C=C\C/C=C\CCCC/C=C\CCCC(=O)O,"nuclei count, normalised",[1]; [23],97.6%
same,"nuclei count, normalised",[1]; [24],96%
same,"p53-positive nuclei, normalised",[2]; concentration not given here,-0.0366% (inactive)
same,"p53-positive nuclei, normalised",[2]; [25],0.0071%
Cc1ccc(B(O)O)cc1,"nuclei count, normalised",[1]; [3],105%
same,"nuclei count, normalised",[1]; [4],101%
same,"nuclei count, normalised",[1]; [5],110%
same,"nuclei count, normalised",[1]; [7],110%
same,"nuclei count, normalised",[1]; [8],109%
same,"nuclei count, normalised",[1]; [9],102%
same,"nuclei count, normalised",[1]; [10],112%
same,"nuclei count, normalised",[1]; [12],112%
same,"p53-positive nuclei, normalised",[2]; [13],-0.0277% (inactive)
same,"p53-positive nuclei, normalised",[2]; [14],-0.207% (inactive)
same,"p53-positive nuclei, normalised",[2]; [15],-0.181% (inactive)
same,"p53-positive nuclei, normalised",[2]; [17],-0.0402% (inactive)
same,"p53-positive nuclei, normalised",[2]; [18],-0.0986%
same,"p53-positive nuclei, normalised",[2]; [19],-0.148%
same,"p53-positive nuclei, normalised",[2]; [20],-0.218%
same,"p53-positive nuclei, normalised",[2]; [22],-0.0984%
COc1ccc(CNc2nc(N3CCCC3CO)ncc2C(=O)NCc2ncccn2)cc1Cl (stereo not drawn),"nuclei count, normalised",[1]; [6],112%
same,"nuclei count, normalised",[1]; [11],104%
same,"p53-positive nuclei, normalised",[2]; [16],-0.102% (inactive)
same,"p53-positive nuclei, normalised",[2]; [21],-0.198%
CCc1cnn2c(NCc3ccc[n+]([O-])c3)cc(N3CCCCC3CCO)nc12 (stereo not drawn),"nuclei count, normalised","[1]; measured here: cell number at 24 h, Library stock concentration: 80 uM",30.2%
same,"nuclei count, normalised","[1]; measured here: cell number at 24 h, Library stock concentration: 400 uM",27.8%
same,"nuclei count, normalised","[1]; measured here: cell number at 24 h, Library stock concentration: 2 mM",24.5%
same,"nuclei count, normalised",[1]; [6],27.3%
same,"nuclei count, normalised",[1]; [7],30.5%
same,"nuclei count, normalised","[1]; measured here: cell number at 48 h, Library stock concentration: 80 uM",20.4%
same,"nuclei count, normalised","[1]; measured here: cell number at 48 h, Library stock concentration: 400 uM",19.3%
same,"nuclei count, normalised","[1]; measured here: cell number at 48 h, Library stock concentration: 2 mM",16.3%
same,"nuclei count, normalised",[1]; [11],18.9%
same,"nuclei count, normalised",[1]; [12],20.6%
same,"p53-positive nuclei, normalised",[2]; Library stock concentration: 80 uM,51.1% (active)
same,"p53-positive nuclei, normalised",[2]; Library stock concentration: 400 uM,35% (inactive)
same,"p53-positive nuclei, normalised",[2]; Library stock concentration: 2 mM,42% (inactive)
same,"p53-positive nuclei, normalised",[2]; [16],36.1% (inactive)
same,"p53-positive nuclei, normalised",[2]; [17],26.7% (inactive)
same,"p53-positive nuclei, normalised","[2]; measured here: p53 positive nuclei at 24 h, Library stock concentration: 80 uM",9.51%
same,"p53-positive nuclei, normalised","[2]; measured here: p53 positive nuclei at 24 h, Library stock concentration: 400 uM",6.74%
same,"p53-positive nuclei, normalised","[2]; measured here: p53 positive nuclei at 24 h, Library stock concentration: 2 mM",7.45%
same,"p53-positive nuclei, normalised",[2]; [21],8.9%
same,"p53-positive nuclei, normalised",[2]; [22],2.01%
COc1cccc2c(C)cc(N3CCC[C@H]3CO)nc12,"nuclei count, normalised",[1]; [23],96.3%
same,"nuclei count, normalised",[1]; [24],98.1%
same,"p53-positive nuclei, normalised",[2]; concentration not given here,-0.0398% (inactive)
same,"p53-positive nuclei, normalised",[2]; [25],0.0977%
CCCCCCCCCCCCCC=CC(O)C(CO)N(C)C (stereo not drawn),"nuclei count, normalised","[1]; measured here: cell number at 24 h, Library stock concentration: 500 nM",120%
same,"nuclei count, normalised","[1]; measured here: cell number at 24 h, Library stock concentration: 1.5 uM",110%
same,"nuclei count, normalised","[1]; measured here: cell number at 24 h, Library stock concentration: 4.6 uM",117%
same,"nuclei count, normalised","[1]; measured here: cell number at 24 h, Library stock concentration: 13.7 uM",108%
same,"nuclei count, normalised","[1]; measured here: cell number at 24 h, Library stock concentration: 41 uM",110%
same,"nuclei count, normalised","[1]; measured here: cell number at 24 h, Library stock concentration: 123 uM",122%
same,"nuclei count, normalised","[1]; measured here: cell number at 24 h, Library stock concentration: 370 uM",122%
same,"nuclei count, normalised","[1]; measured here: cell number at 24 h, Library stock concentration: 1.111 mM",118%
same,"nuclei count, normalised","[1]; measured here: cell number at 24 h, Library stock concentration: 3.333 mM",102%
same,"nuclei count, normalised",[1]; [7],35.8%
same,"nuclei count, normalised","[1]; measured here: cell number at 48 h, Library stock concentration: 500 nM",115%
same,"nuclei count, normalised","[1]; measured here: cell number at 48 h, Library stock concentration: 1.5 uM",109%
same,"nuclei count, normalised","[1]; measured here: cell number at 48 h, Library stock concentration: 4.6 uM",107%
same,"nuclei count, normalised","[1]; measured here: cell number at 48 h, Library stock concentration: 13.7 uM",107%
same,"nuclei count, normalised","[1]; measured here: cell number at 48 h, Library stock concentration: 41 uM",110%
same,"nuclei count, normalised","[1]; measured here: cell number at 48 h, Library stock concentration: 123 uM",114%
same,"nuclei count, normalised","[1]; measured here: cell number at 48 h, Library stock concentration: 370 uM",116%
same,"nuclei count, normalised","[1]; measured here: cell number at 48 h, Library stock concentration: 1.111 mM",112%
same,"nuclei count, normalised","[1]; measured here: cell number at 48 h, Library stock concentration: 3.333 mM",109%
same,"nuclei count, normalised",[1]; [12],22.2%
same,"p53-positive nuclei, normalised",[2]; Library stock concentration: 500 nM,-0.17% (inactive)
same,"p53-positive nuclei, normalised",[2]; Library stock concentration: 1.5 uM,-0.126% (inactive)
same,"p53-positive nuclei, normalised",[2]; Library stock concentration: 4.6 uM,-0.0366% (inactive)
same,"p53-positive nuclei, normalised",[2]; Library stock concentration: 13.7 uM,-0.121% (inactive)
same,"p53-positive nuclei, normalised",[2]; Library stock concentration: 41 uM,-0.00454% (inactive)
same,"p53-positive nuclei, normalised",[2]; Library stock concentration: 123 uM,-0.0524% (inactive)
same,"p53-positive nuclei, normalised",[2]; Library stock concentration: 370 uM,0.0673% (inactive)
same,"p53-positive nuclei, normalised",[2]; Library stock concentration: 1.111 mM,-0.00344% (inactive)
same,"p53-positive nuclei, normalised",[2]; Library stock concentration: 3.333 mM,-0.0281% (inactive)
same,"p53-positive nuclei, normalised",[2]; [17],3.77% (inactive)
same,"p53-positive nuclei, normalised","[2]; measured here: p53 positive nuclei at 24 h, Library stock concentration: 500 nM",-0.148%
same,"p53-positive nuclei, normalised","[2]; measured here: p53 positive nuclei at 24 h, Library stock concentration: 1.5 uM",-0.148%
same,"p53-positive nuclei, normalised","[2]; measured here: p53 positive nuclei at 24 h, Library stock concentration: 4.6 uM",-0.148%
same,"p53-positive nuclei, normalised","[2]; measured here: p53 positive nuclei at 24 h, Library stock concentration: 13.7 uM",-0.019%
same,"p53-positive nuclei, normalised","[2]; measured here: p53 positive nuclei at 24 h, Library stock concentration: 41 uM",-0.0213%
same,"p53-positive nuclei, normalised","[2]; measured here: p53 positive nuclei at 24 h, Library stock concentration: 123 uM",-0.148%
same,"p53-positive nuclei, normalised","[2]; measured here: p53 positive nuclei at 24 h, Library stock concentration: 370 uM",-0.0899%
same,"p53-positive nuclei, normalised","[2]; measured here: p53 positive nuclei at 24 h, Library stock concentration: 1.111 mM",-0.0918%
same,"p53-positive nuclei, normalised","[2]; measured here: p53 positive nuclei at 24 h, Library stock concentration: 3.333 mM",-0.0113%
same,"p53-positive nuclei, normalised",[2]; [22],3.53%
